Values joined by “and” are separate entries in the source; they are usually repeats but may differ in a detail not shown here. Equal values may be shown once. Records with an inconclusive call do not appear. Active and inactive are the calls of the source. Unless noted, calls come from the whole dose curve; as a rule, active = well fitted curve in the direction sought with a large enough effect in the repeat runs; inconclusive = weak or mixed curves; inactive = no such curve, though single readings can be large; an effect the other way counts as inactive or inconclusive.
What was measured:
[1] = target: Thyrotropin receptor (Homo sapiens) (UniProt P16473); test: qHTS assay to identify small molecule antagonists of the thyroid stimulating hormone receptor (TSHR) signaling pathway (AID 1259385; calls by dose curve; note: nearly all actives have a fitted effect of over 20% in size)
In short: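 TSHR-HEK293 cells (800/well) plated 18 h, then compounds with Ro20-1724 and TSH at 1.5 ng/mL final, 30 min at room temperature. cAMP quantified by HTRF (cAMP-d2/anti-cAMP-cryptate, 1 h); 15 concentrations in triplicate.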

[2] = qHTS assay to identify small molecule agonists of the estrogen receptor alpha (ER-alpha) signaling pathway in the presence of an antagonist - cell viability counter screen (AID 1259386);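 note: series mostly up to about 92 µM; cells exposed to compounds for 22 h at 37 °C before the viability read; nearly all actives have a fitted effect of over 30% in size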
In short: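 Viability counter screen using VM7Luc4E2 (full-length ER-alpha, four ERE-luciferase). The cells were treated with compounds alongside ICI-182,780 10.0nM for 22hr, and live-cell protease fluorescence was quantified with CellTiter-Fluor.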

[3] = target: Progesterone receptor (Homo sapiens) (UniProt P06401); test: qHTS assay to identify small molecule agonists of the progesterone receptor (PR) signaling pathway (AID 1346784; calls by dose curve; note: nearly all actives have a fitted effect of over 30% in size)
In short: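 Fluorescence from LiveBLAzer B/G FRET substrate cleavage (2 hr, RT) reported PR activation in PR-UAS-bla HEK 293T cells treated 16 hr at 37C/5% CO2 with compounds; medium contained 2% charcoal-stripped FBS.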

[4] = target: Progesterone receptor (Homo sapiens) (UniProt P06401); test: qHTS assay to identify small molecule antagonists of the progesterone receptor (PR) signaling pathway (AID 1346795; active = well fitted inhibition curve with a large enough effect in the signal ratio in the repeat runs, not every such curve was filed as active; the % refers to the signal ratio; note: potency is the fitted concentration of half-maximal effect)
In short: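 Fluorescence intensity measured 2 hr after adding beta-lactamase FRET substrate to PR-UAS-bla HEK293T cells that had been co-treated 16 hr with compound and 1 nM R5020 (final concentration) in 2% charcoal-stripped FBS.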

[5] = qHTS assay to identify small molecule agonists of the progesterone receptor (PR) signaling pathway - cell viability counter screen (AID 1346799; calls by dose curve; note: nearly all actives have a fitted effect of over 45% in size)
In short: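 In parallel with the beta-lactamase readout, cytotoxicity toward PR-UAS-bla HEK293T cells was measured by CellTiter-Glo luminescence following 16 hr compound incubation in 2% charcoal-stripped FBS medium.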

[6] = qHTS assay to identify small molecule antagonists of the TGF-beta/Smad signaling pathway - cell viability counter screen (AID 1346824); note: nearly all actives have a fitted effect of over 50% in size
In short: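 SBE-bla HEK 293T cells, incubated overnight, then compound plus 0.25 ng/mL TGF-beta1 (stock added) for 5 hr at 37 C. Viability was read in the same wells by CellTiter-Glo luminescence after 30 min at room temperature.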

[7] = qHTS assay to identify small molecule agonists of the TGF-beta/Smad signaling pathway (AID 1346859; active = well fitted activation curve with a large enough effect in the signal ratio in the repeat runs, not every such curve was filed as active; the % refers to the signal ratio; note: series mostly up to about 77 µM)
In short: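 After overnight seeding, SBE-bla HEK 293T cells are dosed with compounds in DMSO and kept 5 hr at 37 C, 5% CO2. LiveBLAzer-type FRET substrate is then applied for 2 hr at room temperature.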

[8] = target: Thyrotropin-releasing hormone receptor (Homo sapiens) (UniProt P34981); test: qHTS assay to identify small molecule antagonists of the thyrotropin-releasing hormone receptor (TRHR) signaling pathway (AID 1346877; active = well fitted inhibition curve with a large enough effect in the repeat runs, not every such curve was filed as active; note: series mostly up to about 51 µM)
In short: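 Following an 18 h incubation at 37 °C and a 2 h calcium dye load, TRHR-HEK293 cells were exposed to compound (5 min, room temperature) and challenged with TRH, 1 nM final.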

[9] = target: Thyrotropin-releasing hormone receptor (Homo sapiens) (UniProt P34981); test: qHTS assay to identify small molecule agonists of the thyrotropin-releasing hormone receptor (TRHR) signaling pathway (AID 1346891; calls by dose curve;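 note: HEK293 cells expressing TRHR with calcium dye readout; series mostly up to about 58 µM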)
In short: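 Compounds were tested as agonists at 15 concentrations, in triplicate, on TRHR-Hek293 cells; calcium-sensitive dye fluorescence was recorded for 3 min following addition.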

[10] = Human pregnane X receptor (PXR) small molecule agonists, qHTS cell viability counter screen (AID 1346977); note: nearly all actives have a fitted effect of over 50% in size
In short: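 Viability counter screen: CellTiter-Fluor signal in PXR-Luc HepG2 cells, 24hr compound exposure, 37C, 5% CO2.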

[11] = Caspase-3/7 induction in HepG2 cells by small molecules, qHTS assay (AID 1346978); note: nearly all actives have a fitted effect of over 15% in size
In short: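 Wild-type HepG2 cells, 2,000/well, settled 5 hr at 37 C and 5% CO2, then compound-treated for 17 hr; caspase-3/7 activity read by luminescent Caspase-Glo 3/7 after 30 min at room temperature.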

[12] = Caspase-3/7 induction in CHO-K1 cells by small molecules, qHTS cell viability counter screen (AID 1346979); note: nearly all actives have a fitted effect of over 35% in size
In short: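 Viability readout by fluorescence (CellTiter-Fluor) on wild-type CHO-K1 cells exposed for 16hr at 37C and 5% CO2 to compounds delivered in DMSO; reagent incubated 1hr before reading.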

[13] = Caspase-3/7 induction in CHO-K1 cells by small molecules, qHTS assay (AID 1346980); note: nearly all actives have a fitted effect of over 15% in size
In short: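 Wild-type CHO-K1 cells exposed to compounds for 17hr at 37 C, 5% CO2. Caspase-3/7 activity then measured by Caspase-Glo 3/7 luminescence after 30min at room temperature.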

[14] = Caspase-3/7 induction in HepG2 cells by small molecules, qHTS cell viability counter screen (AID 1346981); note: series mostly up to about 92 µM; nearly all actives have a fitted effect of over 30% in size
In short: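 Viability determined by CellTiter-Fluor fluorescence in HepG2 wells also used for the luminescent Caspase-Glo 3/7 read. Compounds were present for 16 hr at 37 C, 5% CO2 before reagent addition.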

[15] = target: Nuclear receptor subfamily 1 group I member 2 (Homo sapiens) (UniProt O75469); test: Human pregnane X receptor (PXR) small molecule agonists, qHTS assay (AID 1346982); note: nearly all actives have a fitted effect of over 35% in size; note: potency is the fitted concentration of half-maximal effect
In short: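 Compound-induced hPXR transactivation of a CYP3A4 luciferase reporter was scored in HepG2 PXR-Luc cells over 24 hr at 37 C, 5% CO2, by luminescence.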

[16] = qHTS assay to identify small molecule antagonists of the progesterone receptor (PR) signaling pathway - cell viability counter screen (AID 1346798); note: series mostly up to about 92 µM; nearly all actives have a fitted effect of over 50% in size
In short: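 CellTiter-Glo luminescence; PR-UAS-bla HEK293T, 3,000 cells/well; compound + R5020, 16 hr, 37C/5% CO2; 30 min RT before read.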

[17] = qHTS assay to identify small molecule agonists of the TGF-beta/Smad signaling pathway - cell viability counter screen (AID 1346829); note: top concentration of the series differs between compounds; nearly all actives have a fitted effect of over 45% in size
In short: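 SBE-bla HEK 293T cells plated overnight, compound exposure 5 hr at 37 C. Viability read in the same wells by CellTiter-Glo luminescence after 30 min at room temperature, following the beta-lactamase read.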

[18] = target: Nuclear receptor subfamily 1 group I member 2 (Rattus norvegicus) (UniProt Q9R1A7); test: Rat pregnane X receptor (rPXR) activation by small molecules, qHTS assay (AID 1346983); details: rPXR luciferase reporter cells, One-Glo luminescence, 24 h; active compounds read high; note: nearly all actives have a fitted effect of over 20% in size
In short: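 Cell-based rPXR activation assay: rPXR cells, 2,000 per well, rested 5hr at 37 C, then exposed to compounds in DMSO for 24 hr at 37 C. Luciferase activity read by One-Glo luminescence after 30 min at room temperature.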

[19] = target: Nuclear receptor subfamily 1 group I member 2 (Homo sapiens) (UniProt O75469); test: CYP3A4 induction through human pregnane X receptor (PXR) by small molecules, qHTS assay (AID 1346984); note: nearly all actives have a fitted effect of over 40% in size
In short: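 Readings come from a luciferase reporter: DPX-2 cells, which are HepG2 cotransfected with PXR and a CYP3A4-promoter construct, were exposed to test compounds for 24 h at 37C before One-Glo detection.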

[20] = target: Nuclear receptor subfamily 1 group I member 2 (Homo sapiens) (UniProt O75469); test: Human pregnane X receptor (PXR) activation by small molecules, qHTS assay (AID 1346985); note: nearly all actives have a fitted effect of over 40% in size
In short: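 DPX-2 cells (HepG2 co-transfected with a PXR response element and a CYP3A4-promoter luciferase construct) were seeded at 2,000 per well, rested 5 hr at 37C, then exposed to DMSO-dissolved compounds for 24 hr. Activation was read as luciferase luminescence.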
% is set by controls: 0 for no effect and ±100 for the full control effect.

Sequence of Progesterone receptor (Homo sapiens) (P06401 whole entry, looked up): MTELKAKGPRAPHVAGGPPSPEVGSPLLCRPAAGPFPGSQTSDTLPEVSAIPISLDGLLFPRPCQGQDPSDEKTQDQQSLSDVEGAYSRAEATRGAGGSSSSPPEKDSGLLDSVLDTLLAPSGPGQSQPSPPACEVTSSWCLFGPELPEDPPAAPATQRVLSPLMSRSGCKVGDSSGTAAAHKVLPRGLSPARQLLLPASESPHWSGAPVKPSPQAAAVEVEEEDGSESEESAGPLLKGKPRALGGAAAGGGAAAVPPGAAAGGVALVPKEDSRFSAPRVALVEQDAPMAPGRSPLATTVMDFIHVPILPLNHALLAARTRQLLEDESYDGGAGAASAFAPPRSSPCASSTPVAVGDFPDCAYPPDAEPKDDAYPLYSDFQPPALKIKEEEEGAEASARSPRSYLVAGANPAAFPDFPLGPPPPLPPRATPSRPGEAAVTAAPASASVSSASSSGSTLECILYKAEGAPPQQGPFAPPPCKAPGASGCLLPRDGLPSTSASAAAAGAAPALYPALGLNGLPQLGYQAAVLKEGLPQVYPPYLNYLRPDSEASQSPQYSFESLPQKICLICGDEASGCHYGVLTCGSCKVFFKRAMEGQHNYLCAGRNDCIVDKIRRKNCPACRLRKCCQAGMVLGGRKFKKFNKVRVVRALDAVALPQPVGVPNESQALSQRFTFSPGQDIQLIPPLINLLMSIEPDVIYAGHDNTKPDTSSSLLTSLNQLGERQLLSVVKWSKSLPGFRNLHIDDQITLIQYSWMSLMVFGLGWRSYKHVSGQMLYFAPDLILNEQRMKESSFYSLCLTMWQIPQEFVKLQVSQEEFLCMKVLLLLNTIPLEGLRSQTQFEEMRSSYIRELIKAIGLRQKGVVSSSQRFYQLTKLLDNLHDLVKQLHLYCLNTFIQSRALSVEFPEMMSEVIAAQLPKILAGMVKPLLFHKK
Sequence of Nuclear receptor subfamily 1 group I member 2 (Rattus norvegicus) (Q9R1A7 whole entry, looked up): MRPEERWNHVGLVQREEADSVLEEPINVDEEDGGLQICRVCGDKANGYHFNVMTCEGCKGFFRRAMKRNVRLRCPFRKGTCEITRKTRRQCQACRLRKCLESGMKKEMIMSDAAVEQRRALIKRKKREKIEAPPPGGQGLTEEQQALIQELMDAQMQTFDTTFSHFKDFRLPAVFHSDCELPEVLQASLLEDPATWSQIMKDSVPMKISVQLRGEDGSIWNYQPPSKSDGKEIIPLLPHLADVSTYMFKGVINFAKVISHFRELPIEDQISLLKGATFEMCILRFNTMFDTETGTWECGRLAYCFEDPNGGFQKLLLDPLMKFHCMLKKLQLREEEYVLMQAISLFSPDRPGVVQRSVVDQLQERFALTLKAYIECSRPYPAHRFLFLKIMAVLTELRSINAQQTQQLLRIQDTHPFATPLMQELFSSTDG
Sequence of Thyrotropin receptor (Homo sapiens) (P16473 whole entry, looked up): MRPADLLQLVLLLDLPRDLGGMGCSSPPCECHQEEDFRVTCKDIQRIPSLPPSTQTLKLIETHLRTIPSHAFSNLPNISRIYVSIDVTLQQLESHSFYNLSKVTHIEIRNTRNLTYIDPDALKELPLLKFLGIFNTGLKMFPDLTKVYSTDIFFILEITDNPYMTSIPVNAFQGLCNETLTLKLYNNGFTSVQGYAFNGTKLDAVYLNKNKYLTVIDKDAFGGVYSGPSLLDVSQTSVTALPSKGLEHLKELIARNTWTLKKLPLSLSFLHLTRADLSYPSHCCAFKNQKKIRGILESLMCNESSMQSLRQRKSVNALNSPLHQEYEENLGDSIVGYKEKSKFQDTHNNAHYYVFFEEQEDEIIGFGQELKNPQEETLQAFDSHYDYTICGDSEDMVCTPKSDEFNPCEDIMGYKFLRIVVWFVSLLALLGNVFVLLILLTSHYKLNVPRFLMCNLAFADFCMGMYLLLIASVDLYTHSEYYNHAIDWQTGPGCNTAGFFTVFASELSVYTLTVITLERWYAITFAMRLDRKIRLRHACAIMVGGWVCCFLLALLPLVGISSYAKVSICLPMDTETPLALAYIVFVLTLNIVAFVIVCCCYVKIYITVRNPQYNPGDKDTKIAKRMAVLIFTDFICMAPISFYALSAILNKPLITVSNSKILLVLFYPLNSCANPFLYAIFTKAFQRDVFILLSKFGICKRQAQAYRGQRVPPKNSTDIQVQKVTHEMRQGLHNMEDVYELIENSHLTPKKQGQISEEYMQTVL
Sequence of Thyrotropin-releasing hormone receptor (Homo sapiens) (P34981 whole entry, looked up): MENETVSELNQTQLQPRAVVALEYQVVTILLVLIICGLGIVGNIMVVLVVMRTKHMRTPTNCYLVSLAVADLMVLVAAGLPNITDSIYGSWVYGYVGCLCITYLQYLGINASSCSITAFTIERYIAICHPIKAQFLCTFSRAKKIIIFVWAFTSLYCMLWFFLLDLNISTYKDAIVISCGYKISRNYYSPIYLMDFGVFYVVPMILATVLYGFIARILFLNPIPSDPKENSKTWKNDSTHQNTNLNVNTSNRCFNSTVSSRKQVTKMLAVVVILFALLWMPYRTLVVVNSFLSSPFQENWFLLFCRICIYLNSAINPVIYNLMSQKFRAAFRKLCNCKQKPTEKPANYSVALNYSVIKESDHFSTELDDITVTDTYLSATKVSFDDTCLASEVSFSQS
Sequence of Nuclear receptor subfamily 1 group I member 2 (Homo sapiens) (O75469 whole entry, looked up): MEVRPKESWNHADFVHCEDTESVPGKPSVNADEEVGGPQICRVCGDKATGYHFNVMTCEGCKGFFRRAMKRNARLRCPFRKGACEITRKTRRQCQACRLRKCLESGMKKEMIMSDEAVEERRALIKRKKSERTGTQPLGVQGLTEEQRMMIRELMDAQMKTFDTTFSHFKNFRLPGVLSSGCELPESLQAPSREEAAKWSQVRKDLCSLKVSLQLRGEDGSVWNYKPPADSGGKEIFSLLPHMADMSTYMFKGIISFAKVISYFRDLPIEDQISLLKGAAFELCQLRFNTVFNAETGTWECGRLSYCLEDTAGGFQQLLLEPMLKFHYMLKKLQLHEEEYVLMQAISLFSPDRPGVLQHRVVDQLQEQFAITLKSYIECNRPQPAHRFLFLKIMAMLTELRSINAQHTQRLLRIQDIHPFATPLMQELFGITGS

CC(=O)c1ccc(O)cc1
inactive: outcome [1] | Potency [2] | Potency [3] | Potency [4] | outcome [5] | outcome [6] | outcome [7] | outcome [8] | outcome [9] | Potency [10] | Potency [11] | Potency [12] | outcome [13] | Potency [14] | Potency [15]

Nc1nc(N)nc(-c2ccccc2)n1
inactive: outcome [1] | Potency [2] | Potency [3] | Potency [4] | outcome [16] | outcome [5] | outcome [17] | outcome [7] | outcome [8] | outcome [9] | Potency [10] | Potency [11] | Potency [12] | outcome [13] | Potency [14]

CCCCCCCCCCN
inactive: outcome [1] | Potency [2] | Potency [3] | Potency [4] | outcome [16] | outcome [5] | outcome [7] | outcome [8] | outcome [9] | Potency [10] | Potency [11] | Potency [12] | outcome [13] | Potency [14] | Potency [15]

CC(=O)CCC=C(C)C
inactive: outcome [1] | Potency [2] | Potency [3] | Potency [4] | outcome [5] | outcome [6] | outcome [7] | outcome [8] | outcome [9] | Potency [10] | Potency [11] | Potency [12] | outcome [13] | Potency [14] | Potency [15]

OCc1ccccc1
inactive: outcome [1] | Potency [2] | Potency [3] | Potency [4] | outcome [16] | outcome [5] | outcome [17] | outcome [7] | outcome [8] | outcome [9] | Potency [10] | Potency [11] | Potency [12] | outcome [13] | Potency [14] | Potency [15] | max activation [18] -0.795% | Potency [19] | outcome [20]

CCCCCCCO
inactive: outcome [1] | Potency [2] | Potency [3] | Potency [4] | outcome [16] | outcome [5] | outcome [17] | outcome [7] | outcome [8] | outcome [9] | Potency [10] | Potency [11] | Potency [12] | outcome [13] | Potency [14] | Potency [15]

C=Cc1ccc(C)cc1
inactive: outcome [1] | Potency [2] | Potency [3] | Potency [4] | outcome [5] | outcome [6] | outcome [17] | outcome [7] | outcome [8] | outcome [9] | Potency [10] | Potency [11] | Potency [12] | outcome [13] | Potency [14] | Potency [15]

O=C(O)CCCCCCCCC(=O)O
inactive: outcome [1] | Potency [2] | Potency [3] | Potency [4] | outcome [16] | outcome [5] | outcome [17] | outcome [8] | outcome [9] | Potency [10] | Potency [11] | Potency [12] | outcome [13] | Potency [14] | Potency [15]

CCCCC(C=O)CC (stereo not drawn)
inactive: outcome [1] | Potency [2] | Potency [3] | Potency [4] | outcome [5] | outcome [6] | outcome [7] | outcome [8] | outcome [9] | Potency [10] | Potency [11] | Potency [12] | outcome [13] | Potency [14] | Potency [15]

O=C(O)c1ccccc1C(=O)O
inactive: outcome [1] | Potency [2] | Potency [3] | Potency [4] | outcome [5] | outcome [6] | outcome [17] | outcome [7] | Potency [10] | Potency [12] | outcome [13] | Potency [14] | Potency [15]

CC(CCO)CC(C)(C)C (stereo not drawn)
inactive: outcome [1] | Potency [2] | Potency [3] | Potency [4] | outcome [5] | outcome [6] | outcome [17] | outcome [7] | outcome [8] | outcome [9] | Potency [10] | Potency [12] | outcome [13] | Potency [14] | Potency [15]

CNC(=O)Oc1ccc2c(c1)[C@]1(C)CCN(C)[C@@H]1N2C
inactive: outcome [1] | Potency [2] | Potency [3] | Potency [4] | outcome [16] | outcome [5] | outcome [7] | outcome [8] | outcome [9] | Potency [10] | Potency [11] | Potency [12] | outcome [13] | Potency [14] | Potency [15] | max activation [18] -1.54% | Potency [19] | outcome [20]

COc1ccccc1OCC(O)CO (stereo not drawn)
inactive: outcome [1] | Potency [2] | Potency [3] | Potency [4] | outcome [5] | outcome [6] | outcome [7] | outcome [8] | outcome [9] | Potency [10] | Potency [12] | outcome [13] | Potency [14]

NCCN1CCNCC1
inactive: outcome [1] | Potency [2] | Potency [3] | Potency [4] | outcome [5] | outcome [6] | outcome [17] | outcome [7] | Potency [10] | Potency [12] | outcome [13] | Potency [14] | Potency [15]

CSc1ccc(Cl)cc1
inactive: outcome [1] | Potency [2] | Potency [3] | Potency [4] | outcome [16] | outcome [5] | outcome [17] | outcome [7] | outcome [8] | outcome [9] | Potency [10] | Potency [11] | Potency [12] | outcome [13] | Potency [14] | Potency [15]

CC1(C)CC(N)CC(C)(CN)C1 (stereo not drawn)
active: Potency [15] 49.3 µM and 24.3 µM
inactive: outcome [1] | Potency [2] | Potency [3] | Potency [4] | outcome [5] | outcome [6] | outcome [17] | outcome [7] | outcome [8] | outcome [9] | Potency [10] | Potency [11] | Potency [12] | outcome [13] | Potency [14]

N[C@H](Cc1c[nH]c2ccccc12)C(=O)O
inactive: outcome [1] | Potency [2] | Potency [3] | Potency [4] | outcome [16] | outcome [5] | outcome [17] | outcome [7] | outcome [8] | outcome [9] | Potency [10] | Potency [11] | Potency [12] | outcome [13] | Potency [14] | Potency [15] | max activation [18] -2.63% | outcome [20]

OCc1cccc(Oc2ccccc2)c1
inactive: outcome [1] | Potency [2] | Potency [3] | outcome [16] | outcome [5] | outcome [17] | outcome [7] | outcome [8] | outcome [9] | Potency [10] | Potency [11] | Potency [12] | outcome [13] | Potency [14]
active: Potency [4] 54.5 µM
